PubChem BioAssay (Tox21)
Inconclusive results are not listed. Calls of active or inactive are those of the source. Calls follow the shape of the dose curve; as a rule, active = well fitted curve in the direction sought with a large enough effect in the repeat runs; inconclusive = weak or mixed curves; inactive = no such curve, though single readings can be large; an effect the other way counts as inactive or inconclusive.

Experiments:
[1] = A CellTox Green Cytotoxicity Assay to monitor cytotoxicity in HEK293 cells - 40 hour (AID 1224871); also: nearly all actives have a fitted effect of over 45% in size
Procedure, shortened: (§1)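 Nonlytic real-time cytotoxicity: HEK293 + CellTox Green reagent plated, 5 h preincubation, pintool compound addition (23 nL in DMSO), 37 C for 40 h, fluorescence measured at successive time points.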

[2] = qHTS RealTime-Glo MT Cell Viability Assay in HEK293 cells - 40 hour (AID 1224874); settings: RealTime-Glo luminescence; max response: active compounds read low; also: nearly all actives have a fitted effect of over 50% in size
Procedure, shortened: (§2)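 Cells were seeded together with NanoLuc luciferase and a prosubstrate that viable cells reduce to a luciferase substrate. After a 5 h incubation at 37 C/5% CO2, compounds were added and luminescence was measured repeatedly during 40 h of treatment.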

[3] = A CellTox Green Cytotoxicity Assay to monitor cytotoxicity in HEK293 cells - 24 hour (AID 1224875); also: series mostly up to about 77 µM; nearly all actives have a fitted effect of over 45% in size
Procedure, shortened: as §1

[4] = A CellTox Green Cytotoxicity Assay to monitor cytotoxicity in HepG2 cells - 16 hour (AID 1224876); also: nearly all actives have a fitted effect of over 45% in size
Procedure, shortened: (§3)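 Read-out is fluorescence of a cyanine dye excluded from live cells that stains DNA of dead HepG2 cells, with signal proportional to cytotoxicity. Plates were read at 0, 8, 16, 24, 32 and 40 h after compound addition.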

[5] = A CellTox Green Cytotoxicity Assay to monitor cytotoxicity in HepG2 cells - 24 hour (AID 1224878); also: nearly all actives have a fitted effect of over 45% in size
Procedure, shortened: as §3

[6] = A CellTox Green Cytotoxicity Assay to monitor cytotoxicity in HepG2 cells - 40 hour (AID 1224879); also: nearly all actives have a fitted effect of over 40% in size
Procedure, shortened: as §3

[7] = qHTS RealTime-Glo MT Cell Viability Assay in HEK293 cells - 0 hour (AID 1224880)
Procedure, shortened: as §2

[8] = A CellTox Green Cytotoxicity Assay to monitor cytotoxicity in HEK293 cells - 32 hour (AID 1224881); also: nearly all actives have a fitted effect of over 40% in size
Procedure, shortened: as §1

[9] = A CellTox Green Cytotoxicity Assay to monitor cytotoxicity in HepG2 cells - 32 hour (AID 1224883); also: nearly all actives have a fitted effect of over 50% in size
Procedure, shortened: as §3

[10] = A CellTox Green Cytotoxicity Assay to monitor cytotoxicity in HEK293 cells - 8 hour (AID 1224884); also: nearly all actives have a fitted effect of over 35% in size
Procedure, shortened: as §1

[11] = qHTS RealTime-Glo MT Cell Viability Assay in HepG2 cells - 16 hour (AID 1224885); also: nearly all actives have a fitted effect of over 50% in size
Procedure, shortened: (§4)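 Tox21 10K library screened in qHTS format on HepG2 cells carrying RealTime-Glo reagents. Compounds were added after a 5 h preincubation, and the luminescent signal from continuous culture was measured repeatedly during 40 h treatment.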

[12] = qHTS RealTime-Glo MT Cell Viability Assay in HEK293 cells - 24 hour (AID 1224886); also: top concentration of the series differs between compounds; nearly all actives have a fitted effect of over 50% in size
Procedure, shortened: (§5)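 Luminescence generated by NanoLuc from substrate produced by living HEK293 cells served as the viability signal. Each value reflects the reading at its stated time point during continuous 40 h compound exposure at 37 C.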

[13] = qHTS RealTime-Glo MT Cell Viability Assay in HEK293 cells - 8 hour (AID 1224887)
Procedure, shortened: as §2

[14] = A CellTox Green Cytotoxicity Assay to monitor cytotoxicity in HEK293 cells - 16 hour (AID 1224888); also: nearly all actives have a fitted effect of over 35% in size
Procedure, shortened: as §1

[15] = qHTS RealTime-Glo MT Cell Viability Assay in HepG2 cells - 0 hour (AID 1224889); also: nearly all actives have a fitted effect of over 50% in size
Procedure, shortened: as §4

[16] = A CellTox Green Cytotoxicity Assay to monitor cytotoxicity in HepG2 cells - 8 hour (AID 1224890); also: nearly all actives have a fitted effect of over 45% in size
Procedure, shortened: as §3

[17] = qHTS RealTime-Glo MT Cell Viability Assay in HepG2 cells - 8 hour (AID 1224873); also: nearly all actives have a fitted effect of over 55% in size
Procedure, shortened: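 HepG2 cells mixed with RealTime-Glo MT reagents (NanoLuc plus cell-permeant prosubstrate) were seeded at 600 cells/well, incubated 5 h at 37 C/5% CO2, then pinned with compounds in DMSO; nonlytic luminescence tracked viability during 40 h treatment.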

[18] = qHTS RealTime-Glo MT Cell Viability Assay in HepG2 cells - 32 hour (AID 1224877); also: nearly all actives have a fitted effect of over 55% in size
Procedure, shortened: as §4

[19] = A CellTox Green Cytotoxicity Assay to monitor cytotoxicity in HepG2 cells - 0 hour (AID 1224882); also: nearly all actives have a fitted effect of over 35% in size
Procedure, shortened: as §3

[20] = qHTS RealTime-Glo MT Cell Viability Assay in HEK293 cells - 16 hour (AID 1224872)
Procedure, shortened: as §5
% is scaled to controls: 0 for no effect and ±100 for the full control effect.

CC(=O)CCc1ccc2c(c1)OCO2
inactive: Potency [1] | max response [2] 0.514% | Potency [3] | Potency [4] | Potency [5] | Potency [6] | outcome [7] | Potency [8] | Potency [9] | Potency [10] | Potency [11] | Potency [12] | Potency [13] | Potency [14] | Potency [15] | Potency [16]

C#C[C@]1(O)C=C[C@H]2[C@@H]3CCC4=CC(=O)CC[C@@H]4[C@H]3CC[C@@]21CC
inactive: Potency [1] | Potency [17] | Potency [3] | Potency [4] | Potency [18] | Potency [5] | Potency [6] | outcome [7] | Potency [8] | Potency [9] | Potency [10] | Potency [11] | Potency [13] | Potency [14] | Potency [15]

c1coc(-c2nc3ccccc3[nH]2)c1
inactive: Potency [1] | Potency [17] | Potency [3] | Potency [4] | Potency [18] | Potency [5] | Potency [6] | outcome [7] | Potency [8] | outcome [19] | Potency [9] | Potency [10] | Potency [11] | Potency [14] | Potency [15] | Potency [16]

COc1ccc2c(c1OC)CN1CCc3cc4c(cc3C1C2)OCO4 (stereo unspecified)
inactive: Potency [1] | Potency [17] | Potency [3] | Potency [4] | Potency [18] | Potency [5] | Potency [6] | outcome [7] | Potency [8] | Potency [9] | Potency [10] | Potency [11] | Potency [13] | Potency [14] | Potency [15] | Potency [16]

CCN(Cc1ccc(Cl)nc1)/C(=C/[N+](=O)[O-])NC
inactive: Potency [20] | Potency [17] | max response [2] 2.66% | Potency [3] | Potency [4] | Potency [18] | Potency [5] | Potency [6] | outcome [7] | Potency [8] | outcome [19] | Potency [9] | Potency [10] | Potency [11] | Potency [12] | Potency [13] | Potency [14] | Potency [15] | Potency [16]

O=C(CCCN1CCC(n2c(=O)[nH]c3ccccc32)CC1)c1ccc(F)cc1
inactive: Potency [17] | Potency [3] | Potency [5] | Potency [6] | outcome [7] | Potency [8] | outcome [19] | Potency [9] | Potency [11] | Potency [14] | Potency [15] | Potency [16]

NC1=NC(=O)C(c2ccccc2)O1 (stereo unspecified)
inactive: Potency [20] | max response [2] 1.11% | Potency [3] | Potency [4] | Potency [18] | Potency [5] | Potency [6] | outcome [7] | Potency [8] | outcome [19] | Potency [9] | Potency [11] | Potency [12] | Potency [13] | Potency [14] | Potency [15]

CCC/C(=N\OCC)C1=C(O)CC(CC(C)SCC)CC1=O (stereo unspecified)
inactive: Potency [20] | Potency [3] | Potency [4] | Potency [18] | Potency [5] | Potency [6] | outcome [7] | Potency [8] | Potency [9] | Potency [11] | Potency [13] | Potency [14] | Potency [15] | Potency [16]

CC1(C(=O)Nc2ccc(O)c(Cl)c2Cl)CCCCC1
inactive: Potency [18] | outcome [7] | outcome [19] | Potency [10] | Potency [11] | Potency [14] | Potency [15]
